Screen size: about 290,000 compounds; about 1,000 (0.34%) were called active. This excerpt belongs to a sample that is enriched for actives. Unmarked numbers belong to inactive results. No stated cut-off is given here; in the data, active means percent response above about 24% (passing the limit was not always enough); inactive means the rest.
tested on: MEKK2 (MAP3K2) mutant PB1 domain binding to MEK5, human; assay: MEK5 binding signal on mutant MEKK2 PB1, primary screen, biochemical, multiplex bead flow cytometry, Alexa488-MEK5 (AID 1530); conditions: at 10 µM, stronger effect = higher value

SMILES | percent response
O=C(NC1CCCC1)C1CC(=O)N(c2ccc(F)cc2)C1 (stereo not given) | 0%
COc1cc(NC(=O)CSc2nnc3ccc(-c4ccncc4)nn23)cc(OC)c1 | 0%
OCCNc1nc(Nc2ccc(Cl)c(Cl)c2)nc2ccccc12 | 31% (active)
O=C(Cn1ncc2c3ccccc3n(Cc3ccccc3)c2c1=O)NCCCN1CCOCC1 | 4%
Cc1cc2oc(=O)cc(CN3CCN(S(=O)(=O)c4cccs4)CC3)c2cc1C(C)C | 0%
Cc1c(CCOC(=O)CC23CC4CC(CC(C)(C4)C2)C3)sc[n+]1Cc1ccc([N+](=O)[O-])cc1 | 54% (active)
COc1ccc(CC(=O)Nc2cc(S(=O)(=O)N3CCCCC3)ccc2N2CCN(C)CC2)cc1 | -1%
Nc1ccc2nn(-c3ccc(Cl)cc3)nc2c1 | -4%
O=C1N[C@H](Cc2ccccc2)C(=O)N[C@H]1Cc1cn(S(=O)(=O)c2ccccc2)c2ccccc12 | 2%
Cc1ccc(OCc2nc3ccccc3n2C)cc1 | -2%
Cc1ccc(N(CC(=O)NC2CCCCC2)C(=O)CCCC(=O)Nc2ccccn2)c(C)c1 | 1%
CCCOc1ccc(CNC(=O)C2CCN(c3nn4c(=O)cc(C)nc4s3)CC2)cc1 | 11%
CCOc1ccccc1OCCCNCc1ccccc1 | 1%
CCOc1ccc2nc(N(CCCN(C)C)C(=O)c3ccc(C(=O)c4ccccc4)cc3)sc2c1 | 19%
COc1ccc(N(CC(=O)Nc2ccc(F)c(F)c2)S(=O)(=O)c2c(C)[nH]c(=O)[nH]c2=O)cc1 | -7%
O=C(NCCN1CCOCC1)c1ccc(/C=C2\Sc3ccccc3N(Cc3ccc(F)cc3)C2=O)cc1 | 19%
CCc1ccc2nc(N(CCCN(C)C)C(=O)c3ccc4c(c3)OCCO4)sc2c1 | 3%
CCSc1nc2sc3c(c2c(=O)n1-c1ccc(C)cc1)CCN(C)C3 | 3%
CN(Cc1ccccc1)CC(O)COc1ccc(CNCc2cc3ccccc3s2)cc1 (stereo not given) | 33% (active)
CN(C)CCCN(C(=O)COc1ccccc1)c1nc2c(Cl)cccc2s1 | 87% (active)
COCCNC(=O)/C(C#N)=C/c1nc(N(C)C)n(-c2ccc(F)cc2)c1Cl | 63% (active)
COc1cccc(NC(=O)NCc2ccc(F)cc2)c1 | -5%
Cc1ccc2nc(-c3ccc(NC(=O)c4cccnc4)cc3)oc2c1 | 0%
CSc1ccc(/C=N/N2CCN(Cc3ccccc3Cl)CC2)cc1 | -5%
O=[N+]([O-])c1ccc2nc(-c3ccccn3)[nH]c2c1 | -17%

Reference: PubChem BioAssay AID1530 (NMMLSC, 2009)
